{"source": "PubChem BioAssay AID488911", "about": "(Broad Institute, 2010)", "test": "NIH-3T3 viability with fluconazole co-treatment – cell-based, Alamar Blue, dry powder, set 2, cytotoxicity control for antifungal resistance reversal project, dose response (AID 488911)", "note": "Entries with a potency or affinity are not part of this list. Calls of active or inactive are those of the source.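 Rule for the calls: active = falling signal whose fitted half-effect dose is at or below ten times the top valid dose; inconclusive = flat fit showing a moderate drop, or a poor fit; inactive = the rest.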", "data": [{"smiles": "O=C(c1ccc(Cl)cc1)N1CCN(c2ccnc3ccc(Cl)cc23)CC1", "values": [{"measurement": "outcome", "result": "inactive"}]}, {"smiles": "O=C(c1ccc(Cl)cc1)N1CCN(c2ncnc3ccccc23)CC1", "values": [{"measurement": "outcome", "result": "inactive"}]}, {"smiles": "O=C(c1ccc(Cl)cc1)N1CCN(c2ccccn2)CC1", "values": [{"measurement": "outcome", "result": "inactive"}]}, {"smiles": "Clc1ccc2c(N3CCNCC3)ccnc2c1", "values": [{"measurement": "outcome", "result": "inactive"}]}, {"smiles": "COc1cccc2c(N3CCN(C(=O)c4ccc(Cl)cc4)CC3)cc(C)nc12", "values": [{"measurement": "outcome", "result": "inactive"}]}, {"smiles": "O=C(c1ccc(Cl)cn1)N1CCN(c2ccnc3cc(Cl)ccc23)CC1", "values": [{"measurement": "outcome", "result": "inactive"}]}, {"smiles": "O=C(c1ccc(Cl)nc1)N1CCN(c2ccnc3cc(Cl)ccc23)CC1", "values": [{"measurement": "outcome", "result": "inactive"}]}, {"smiles": "COc1ccc(C(=O)N2CCN(c3ccnc4cc(Cl)ccc34)CC2)cc1", "values": [{"measurement": "outcome", "result": "inactive"}]}, {"smiles": "O=C(c1ccc(Cl)cc1)N1CCCN(c2ccnc3cc(Cl)ccc23)CC1", "values": [{"measurement": "outcome", "result": "inactive"}]}, {"smiles": "Cc1cc(N2CCN(C(=O)c3ccc(Cl)cc3)CC2)c2ccccc2n1", "values": [{"measurement": "outcome", "result": "inactive"}]}, {"smiles": "O=C(c1ccc(Cl)cc1)N1CCN(c2ccncc2)CC1", "values": [{"measurement": "outcome", "result": "inactive"}]}, {"smiles": "COc1ccc2c(N3CCN(C(=O)c4ccc(Cl)cc4)CC3)ccnc2c1", "values": [{"measurement": "outcome", "result": "inactive"}]}, {"smiles": "O=C(c1ccc(Cl)cc1)N1CCN(c2ncnc3nc[nH]c23)CC1", "values": [{"measurement": "outcome", "result": "inactive"}]}, {"smiles": "N#Cc1ccc(N2CCN(C(=O)c3ccc(Cl)cc3)CC2)nc1", "values": [{"measurement": "outcome", "result": "inactive"}]}, {"smiles": "O=C(Nc1ccc(Cl)cc1)N1CCN(c2ccnc3cc(Cl)ccc23)CC1", "values": [{"measurement": "outcome", "result": "inactive"}]}, {"smiles": "O=C(C1CCCCC1)N1CCN(c2ccnc3cc(Cl)ccc23)CC1", "values": [{"measurement": "outcome", "result": "inactive"}]}, {"smiles": "O=C(c1ccc(Cl)cc1)N1CCNCC1", "values": [{"measurement": "outcome", "result": "inactive"}]}, {"smiles": "O=C(C1CCCC1)N1CCN(c2ccnc3cc(Cl)ccc23)CC1", "values": [{"measurement": "outcome", "result": "inactive"}]}, {"smiles": "COCCC(=O)N1CCN(c2ccnc3cc(Cl)ccc23)CC1", "values": [{"measurement": "outcome", "result": "inactive"}]}, {"smiles": "CC1CN(c2ccnc3cc(Cl)ccc23)CCN1C(=O)c1ccc(Cl)cc1", "note": "(stereo unspecified)", "values": [{"measurement": "outcome", "result": "inactive"}]}, {"smiles": "O=C(c1ccc(Cl)cc1)N1CCN(c2ccnc3ccccc23)CC1", "values": [{"measurement": "outcome", "result": "inactive"}]}, {"smiles": "O=C(c1ccccc1Cl)N1CCN(c2ccnc3cc(Cl)ccc23)CC1", "values": [{"measurement": "outcome", "result": "inactive"}]}, {"smiles": "O=C(c1cccc(Cl)c1)N1CCN(c2ccnc3cc(Cl)ccc23)CC1", "values": [{"measurement": "outcome", "result": "inactive"}]}, {"smiles": "O=C(c1ccc(F)cc1)N1CCN(c2ccnc3cc(Cl)ccc23)CC1", "values": [{"measurement": "outcome", "result": "inactive"}]}, {"smiles": "O=C(c1ccc(Cl)cc1)N1CCN(c2ccnc3cc(Cl)ccc23)CC1", "values": [{"measurement": "outcome", "result": "inactive"}]}, {"smiles": "CC(C)CC(=O)N1CCN(c2ccnc3cc(Cl)ccc23)CC1", "values": [{"measurement": "outcome", "result": "inactive"}]}, {"smiles": "CCCC(=O)N1CCN(c2ccnc3cc(Cl)ccc23)CC1", "values": [{"measurement": "outcome", "result": "inactive"}]}, {"smiles": "CC(C)C(=O)N1CCN(c2ccnc3cc(Cl)ccc23)CC1", "values": [{"measurement": "outcome", "result": "inactive"}]}, {"smiles": "O=C(C1CCC1)N1CCN(c2ccnc3cc(Cl)ccc23)CC1", "values": [{"measurement": "outcome", "result": "inactive"}]}, {"smiles": "Cc1cc(N2CCN(C(=O)c3ccc(Cl)cc3)CC2)c2ccc(F)cc2n1", "values": [{"measurement": "outcome", "result": "inactive"}]}, {"smiles": "O=C(c1ccc(Cl)cc1)C1CCN(c2ccnc3cc(Cl)ccc23)CC1", "values": [{"measurement": "outcome", "result": "inactive"}]}]}
